Vaccinia Venus: inhibitors of vaccinia virus (Venus reporter); Vaccinia virus Venus reporter expression, fluorescence; AID 720580; actives 0.46% (n = 330,000); Potency, µM (series often up to 36.5 µM), actives largely listed as inhibitors; calls by dose curve; tested in A549 cells; also: nearly all actives have a fitted effect of over 30% in size
HCV inh: HCV inhibition | Huh7.5.1 HCVcc-Cre infection, luciferase reporter, 44 h | Potency, µM (series often up to 41.8 µM), usual class: inhibitors | actives 3.4% (n = 340,000)
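Reporter virus HCVcc-Cre (~0.5 moi) infects cells exposed to compound; seeding density 1,000 cells/well with 4 h settling beforehand. Luminescence, 15 sec read, taken 44 h post-infection following a 15 min RT substrate incubation.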
FMDV inh: antivirals against foot and mouth disease virus; FMDV antiviral cell-based qHTS; Potency, µM (series often up to 57.9 µM), most hits filed as inhibitors; actives 1.2% (n = 410,000); calls by dose curve; tested in HEK293T cells; also: read-out not given here; nearly all actives have a fitted effect of over 45% in size
VACV mCherry inh: inhibitors of vaccinia virus infection (mCherry reporter signal) | Vaccinia virus mCherry reporter infection, fluorescence | AID 720579 | actives 0.63% (n = 310,000) | Potency, µM (titrated, usually from 36.5 µM), actives largely listed as inhibitors; calls by dose curve; tested in A549 cells; also: nearly all actives have a fitted effect of over 35% in size
HCMV inh: human cytomegalovirus inhibition | HFF cells, HCMV-luciferase reporter, 72 h; active compounds read low | activity change, negative = inhibition, % at 57.5 µM | actives 4.5% (n = 410,000); in the data active = activity change below about -60%; inconclusive = no clear call, values can overlap the other calls; inactive = above about -39%
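Two compound doses tested in HFFs infected with HCMV-luciferase, MOI 1 PFU/cell, 72 h at 37C. Lysate luminescence read with OneGlo; data normalized against buffer-only and 10uM Salinomycin inhibitor controls.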
Giardia FBPA inh: Giardia lamblia aldolase inhibition | purified Giardia FBPA | actives 0.71% (n = 290,000) | A8B2U2 | Potency, µM (doses to about 59.6 µM), usual class: inhibitors; also: nearly all actives have a fitted effect of over 55% in size
Target sequence (A8B2U2 whole entry, looked up): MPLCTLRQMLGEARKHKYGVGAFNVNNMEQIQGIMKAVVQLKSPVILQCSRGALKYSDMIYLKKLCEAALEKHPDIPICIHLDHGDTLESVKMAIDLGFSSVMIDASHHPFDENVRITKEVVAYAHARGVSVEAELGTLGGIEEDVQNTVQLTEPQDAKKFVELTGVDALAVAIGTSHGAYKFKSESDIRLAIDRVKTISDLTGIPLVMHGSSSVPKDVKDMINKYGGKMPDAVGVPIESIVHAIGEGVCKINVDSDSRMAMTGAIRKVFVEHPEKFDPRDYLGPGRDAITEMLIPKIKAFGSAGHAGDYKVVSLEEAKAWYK
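40 nM FBPA preincubated 10 min at RT with compound (up to 57.5 uM final), then substrate plus GAPDH/TPI/NAD/arsenate coupling and diaphorase/resazurin added. Fluorescence read after 20 min at RT, 525/598 nm.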
Numbers stand for hits; – = inactive; ? = inconclusive; · = no result shown; [ ] = another dose, or the depositor's remark. The list is not random: actives were taken first. Their share in the collection is about 7.5%. Unless noted, calls follow the shape of the dose curve; as a rule, active = well fitted curve in the direction sought with a large enough effect; inconclusive = small, poorly fitted or top-dose-only effect, or another doubt; inactive = no such curve, though single readings can be large; an effect the other way counts as inactive or inconclusive.

SMILES	Vaccinia Venus	HCV inh	FMDV inh	VACV mCherry inh	HCMV inh	Giardia FBPA inh
O=C(c1cc(COc2ccc(F)cc2Cl)on1)N1CCC(c2ccncc2)CC1	–	12.6µM	–	–	-67.1	–
O=Cc1c(NC2CCCCC2)c2ccccc2[nH]c1=O	–	–	–	–	–	–
O=[N+]([O-])c1cc(N=Nc2ccc3ccccc3c2)ccc1O	·	–	–	·	–	–
COc1ccccc1C(=O)N(CCC1CCCN1C)c1nc2ccccc2s1 (centres undefined)	–	–	?	–	-77.2	–
CC(C)N(c1ccccc1)c1ccc(NC(=O)CCl)cc1	·	?	40µM	·	-61	–
COc1cc(/C=N/NC(=O)c2cccc(S(=O)(=O)N3CCOCC3)c2)cc(OC)c1O	–	–	–	–	–	–
Cc1ccc(C(=O)N/C(=C/c2ccc(-c3ccc([N+](=O)[O-])cc3)o2)C(=O)NCCCN(C)C)cc1	11µM	–	–	?	?	·
COc1ccc(N(CC(O)Cn2nnc3ccccc32)S(=O)(=O)c2ccc(C)cc2)cc1 (centres undefined)	–	–	·	–	-62	–
COc1ccc(-c2oc3ccc(N4CCOCC4)cc3c2C#Cc2ccc(N)cc2)cc1	–	–[8.37 µM]	–	–	–	·
CCN(CC)S(=O)(=O)c1cc(C(=O)Nc2ccncc2)ccc1Cl	–	?	·	?	-87.0	–
COCCNC(=S)N1CCN(C/C=C/c2ccccc2)CC1	–	–	–	–	–	–
Cc1ccc(CNC(=O)C2CCCN(c3nn4cc(-c5ccc(C)cc5)nc4s3)C2)cc1 (centres undefined)	–	·	–	–	–	·
CCc1nc2cc(C(=O)N3CCC[C@H]3C(=O)OC)cc(NC(=O)c3ccccc3OC)c2n1C	–	·	–	–	·	·
COc1ccc(C2=Nc3ccccc3N(C(=O)c3ccc(C)cc3)C2C(=O)NCc2ccccc2)cc1 (centres undefined)	–	·	–	–	–	·
CCCCn1c(-c2nonc2N)nc2ccccc21	·	?	–	·	–	–
CCOC(=O)c1ccc(NC(=O)CCc2nc(-c3cccc(C)c3)no2)cc1	·	8.9µM	?	·	–	–
O=c1[nH]c2cc3c(cc2cc1C(c1nnnn1C1CCCCC1)N1CCSCC1)OCCO3 (centres undefined)	·	–	–	·	-106.8	–
O=C(Nc1ccccc1Cl)N[C@H]1CC[C@@]23CCCN2C(=O)CCC[C@H]3C1Cc1ccccc1 (some centres undefined)	·	·	·	·	–	·
COc1ccc(S(=O)(=O)N(Cc2ccccc2)Cc2nc3ccccc3c(=O)[nH]2)cc1	–	?	–	·	-100	–
CCC(=O)N1CCN(c2cc(N3CCCC3)c(F)cc2[N+](=O)[O-])CC1	·	–	–	·	?	·
N#C/C(=C\c1ccc(N2CCOCC2)o1)c1ccccc1	–	11.2µM	·	–	–	?
COc1cc(-c2cc(C)c3c(OC)ccc(OC)c3n2)cc2c1OCCN(C(=O)Cn1nc(C)cc1C)C2	–	·	–	–	·	·
NS(=O)(=O)c1ccc(CCNC(=O)CNC(=O)c2ccc(F)cc2)cc1	–	–	–	–	–	–
C#CCNC(=O)C[C@H]1C[C@@]2(C(=O)OC)C(=C[C@H](C(C)(C)C)O[C@@H]2C)N(CCc2ccc(OC)c(OC)c2)C1=O	·	·	·	·	–	·
O=C(CSc1nc2cc(Cl)ccc2s1)NCC1CCCO1 (centres undefined)	–	–	–	–	–	·
SMILES	Vaccinia Venus	HCV inh	FMDV inh	VACV mCherry inh	HCMV inh	Giardia FBPA inh
O=C(c1cc(COc2ccc(F)cc2Cl)on1)N(Cc1ccncc1)CC1CCCO1 (centres undefined)	–	?	–	–	-61.1	–
O=C(CCN1C(=O)C2CC=CCC2C1=O)OCC(=O)c1ccc(F)cc1 (centres undefined)	·	–	–	·	-76	·
O=C(c1ccc(Cl)cc1)N1CCC(C(=O)N2CCN(c3ncccn3)CC2)CC1	–	–	–	–	–	·
O=[N+]([O-])c1cc(-c2nnc(Nc3ccc(O)cc3)c3ccccc23)ccc1N1CCOCC1	–	?	20µM	?	-69	–
O=C(CCCc1nc(-c2ccc(Cl)cc2)no1)NC1CCCC1	–	?	?	–	-84	·
O=C1OC2(c3ccccc31)c1cc(I)c(O)c(I)c1Oc1c2cc(I)c(O)c1I	·	–	·	·	·	15.8µM
CCc1cccc(C)c1NC(=O)CSc1nc2ccccc2nc1Cc1ccccc1	–	·	–	–	-68	·
Nc1nc2c(ncn2C2OC(CO)CC2O)c(=O)[nH]1 (centres undefined)	–	·	–	–	·	–
CCOc1ccc(NC(=O)CSc2nnc3c(n2)[nH]c2ccc(S(=O)(=O)N4CCCCC4)cc23)cc1	–	·	·	–	·	·
COCCCNCCCCSc1ccc(Cl)cc1	–	13µM	–	–	–	–
O=c1c(N2CCOCC2)nsn1Cc1ccccc1	?	–	–	13µM	–	–

Screening results as filed in PubChem.
